Active and inactive are the calls of the source. Where a call stands in place of a potency, no number is given. Unless noted, calls follow the shape of the full dose curve.
Key:
[1] = target: Estrogen receptor (Homo sapiens) (UniProt P03372); experiment: qHTS assay for small molecule antagonists of estrogen receptor alpha signaling (AID 588513; active = well fitted curve in the direction sought with a large enough effect in the signal ratio, with a control signal flat, not every such curve was filed as active; inconclusive = small, poorly fitted or top-dose-only effect, or effect the other way, or a change in a side signal; inactive = no such curve, though single readings can be large or run the other way; the % refers to the signal ratio; also: potency is read from the fitted curve at half-maximal effect)
Procedure, shortened: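 Fluorescence from CCF4 substrate after 2 h at room temperature gave reporter activity; cells had been exposed to compound and 0.5nM 17-beta-estradiol for 18 h at 37 C. Hill-equation fitting yielded IC50 and maximal response.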

[2] = target: Estrogen receptor (Homo sapiens) (UniProt P03372); experiment: qHTS assay for small molecule agonists of estrogen receptor alpha signaling (AID 588514); also: nearly all actives have a fitted effect of over 70% in size
Procedure, shortened: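 Read-out: CCF4 fluorescence from a beta-lactamase reporter in ER-alpha-UAS-bla HEK 293 cells after 18 hrs of compound exposure at 37 C. Normalized to 20 nM 17-beta-estradiol (100%) and DMSO (0%).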

[3] = target: Peroxisome proliferator-activated receptor gamma (Homo sapiens) (UniProt P37231); experiment: qHTS assay for small molecule agonists of peroxisome proliferator-activated receptor gamma signaling (AID 588536; active = well fitted curve in the direction sought with a large enough effect in the signal ratio, with a control signal flat, not every such curve was filed as active; inconclusive = small, poorly fitted or top-dose-only effect, or effect the other way, or a change in a side signal; inactive = no such curve, though single readings can be large or run the other way; the % refers to the signal ratio)
Procedure, shortened: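 Using GeneBLAzer HEK293 cells, response was quantified by CCF4 fluorescence and normalized between basal DMSO (0%) and rosiglitazone 2 uM (100%); curves yielded half-maximal stimulation concentration and efficacy.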

[4] = target: Vitamin D3 receptor (Homo sapiens) (UniProt P11473); experiment: qHTS assay for small molecule antagonists of vitamin D receptor signaling (AID 588541);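 also: receptor activated by calcitriol during compound treatment; series mostly up to about 77 µM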
Procedure, shortened: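 VDR-UAS-bla HEK293T cells (2000/well, 2% charcoal-stripped FBS) were treated with titrated compounds plus 1-alpha,25-dihydroxyvitamin D3 (50 nM or 3 nM final) for 16 h at 37 C. CCF4 beta-lactamase fluorescence was read; Hill fits gave IC50.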

[5] = target: Retinoic acid receptor RXR-alpha (Homo sapiens) (UniProt P19793); experiment: qHTS assay for small molecule agonists of retinoid X receptor alpha signaling (AID 588544)
[6] = target: Thyroid hormone receptor beta (Homo sapiens) (UniProt P10828); experiment: qHTS assay for small molecule agonists of thyroid hormone receptor beta signaling (AID 588545)
Procedure, shortened: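 Beta-lactamase reporter activity under TR response element control is measured in HEK 293 cells after 18 hrs compound exposure. Signal is ratiometric CCF4 fluorescence, 460/530 nm.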

[7] = qHTS assay for small molecule antagonists of retinoid X receptor alpha signaling (AID 588546; active = well fitted inhibition curve with a large enough effect in the signal ratio, with a control signal flat, not every such curve was filed as active; inconclusive = small, poorly fitted or top-dose-only effect, or effect the other way, or a change in a side signal; inactive = no such curve, though single readings can be large or run the other way; the % refers to the signal ratio;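 also: cells stimulated with 9-cis-retinoic acid as agonist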); conditions: HEK293T RXRa-UAS-bla, beta-lactamase ratio, antagonist mode; measured here: W530 green channel, cytotoxicity proxy
Procedure, shortened: (§1)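 Beta-lactamase reporter inhibition, read as CCF4 fluorescence ratio (ex 405, em 460/530 nm) after 2 h at RT. HEK293T UAS-bla cells, 2500/well, were stimulated with 9-cis-RA at 500 or 100 nM final alongside test compound for 18 h at 37 C.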

[8] = target: Retinoic acid receptor RXR-alpha (Homo sapiens) (UniProt P19793); experiment: as above; conditions: HEK293T RXRa-UAS-bla, beta-lactamase ratio, antagonist mode
Procedure, shortened: as §1

[9] = target: Thyroid hormone receptor beta (Homo sapiens) (UniProt P10828); experiment: qHTS assay for small molecule antagonists of thyroid hormone receptor beta signaling (AID 588547; active = well fitted inhibition curve with a large enough effect in the signal ratio, with a control signal flat, not every such curve was filed as active; inconclusive = small, poorly fitted or top-dose-only effect, or effect the other way, or a change in a side signal; the % refers to the signal ratio;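 also: cells stimulated with 0.4 nM T3 agonist during compound exposure; series mostly up to about 77 µM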); conditions: TR-UAS-bla HEK293, beta-lactamase ratio, antagonist mode, 18 h
Procedure, shortened: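 TR-UAS-bla GripTite HEK293 cells in 2% charcoal/dextran FBS medium were preincubated 4 h at 37 C, given compound (0.59 nM to 92 uM) plus 0.4 nM T3 (final) for 18 h, then CCF4 for 2 h at RT; Hill fit gave IC50.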

[10] = qHTS assay for small molecule activators of the p53 signaling pathway (AID 651743; active = well fitted activation curve with a large enough effect in the signal ratio, not every such curve was filed as active; inconclusive = small, poorly fitted or top-dose-only effect, or a change in a side signal; the % refers to the signal ratio; also: potency is read from the fitted curve at half-maximal effect; as to activation: series mostly up to about 92 µM); conditions: HCT-116 p53RE-bla, beta-lactamase FRET ratio, 16 h; activation: stronger effect = higher value
Procedure, shortened: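 Here HCT-116 cells with an integrated p53-responsive beta-lactamase gene were incubated with compounds (16 hours, 37 C) after a 5-hour plating period; beta-lactamase activity was detected as fluorescence intensity via B/G FRET substrate.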

[11] = target: Peroxisome proliferator-activated receptor alpha (Homo sapiens) (UniProt Q07869); experiment: qHTS assay for small molecule agonists of the peroxisome proliferator-activated receptor alpha (PPARalpha) signaling pathway (AID 651778; active = well fitted curve in the direction sought with a large enough effect; inconclusive = small, poorly fitted or top-dose-only effect, or another doubt; inactive = no such curve, though single readings can be large; an effect the other way counts as inactive or inconclusive); conditions: PathHunter PPARalpha complementation, chemiluminescence, 6 h; max response: stronger effect = higher value
Procedure, shortened: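 Cells plated at 2,000/well and held overnight at 37 C, 5% CO2, then compound added by pin tool for 6 hr; after PathHunter detection reagent and 60 min at room temperature, chemiluminescence from enzyme complementation was read.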

[12] = qHTS assay for small molecule agonists of the antioxidant response element (ARE) signaling pathway measured by Nrf2-dependant transcriptional activity (AID 720636; active = well fitted curve in the direction sought with a large enough effect in the repeat runs; inconclusive = weak or mixed curves; inactive = no such curve, though single readings can be large; an effect the other way counts as inactive or inconclusive;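 also: HepG2 cells with an ARE-driven luciferase reporter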)
Procedure, shortened: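 Nrf2-dependent transcription is measured in ARE-luc HepG2 cells: compound is applied for 16 hr at 37 C after a 6 hr attachment period, and luciferase activity is quantified by luminescence using ONE-Glo.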

[13] = qHTS assay for small molecule agonists of the antioxidant response element (ARE) signaling pathway measured by Nrf2-dependant transcriptional activity - cell viability counter screen (AID 720653; active = well fitted curve in the direction sought with a large enough effect in the repeat runs; inconclusive = weak or mixed curves; inactive = no such curve, though single readings can be large; an effect the other way counts as inactive or inconclusive); conditions: ARE-bla HepG2 viability, CellTiter-Glo ATP luminescence, 16 h; max response: stronger effect = lower value
Procedure, shortened: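 ARE-bla HepG2 cells (2,000/well) rested 5 hrs at 37C/5% CO2, then exposed to compounds in DMSO for 16 hrs. Viability was read in the same wells as intracellular ATP by luminescence, 30 min at room temperature after reagent addition.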

[14] = qHTS assay for cell viability of HEK293 cells (AID 743288; active = well fitted curve in the direction sought with a large enough effect; inconclusive = small, poorly fitted or top-dose-only effect, or another doubt; inactive = no such curve, though single readings can be large; an effect the other way counts as inactive or inconclusive; also: nearly all actives have a fitted effect of over 50% in size); conditions: ATP luminescence (CellTiter-Glo), 18 h; max response: stronger effect = lower value
Procedure, shortened: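 Viable-cell counts were inferred from luciferase-based ATP content in HEK293 cells seeded at 2,000/well, pre-incubated ≥5 h, then dosed with DMSO-solubilised compounds for 18 h at 37 C.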

[15] = target: Nuclear receptor subfamily 1 group I member 2 (Rattus norvegicus) (UniProt Q9R1A7); experiment: qHTS assay for small molecule activators of the rat pregnane X receptor (rPXR) signaling pathway (AID 651751; call rule not given here); conditions: rPXR reporter cells, luciferase (One-Glo), 24 h
[16] = target: Peroxisome proliferator-activated receptor gamma (Homo sapiens) (UniProt P37231); experiment: qHTS assay for small molecule antagonists of peroxisome proliferator-activated receptor gamma signaling (AID 588537; active = well fitted inhibition curve with a large enough effect in the signal ratio, with a control signal flat, not every such curve was filed as active; inconclusive = small, poorly fitted or top-dose-only effect, or effect the other way, or a change in a side signal; the % refers to the signal ratio;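 also: reporter cells co-stimulated with 50 nM rosiglitazone agonist during compound treatment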)
Procedure, shortened: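 HEK293 cells, PPAR-gamma-UAS-bla, 3000/well. Pre-incubation 6-6.5 h, 37 C. Compound titration with rosiglitazone 50 nM final, 16 h. CCF4 dye, 2 h RT, dual-emission fluorescence.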

[17] = qHTS assay for cell viability of the p53RE-bla HCT-116 cell line (AID 743292; active = well fitted curve in the direction sought with a large enough effect; inconclusive = small, poorly fitted or top-dose-only effect, or another doubt; inactive = no such curve, though single readings can be large; an effect the other way counts as inactive or inconclusive; also: nearly all actives have a fitted effect of over 55% in size)
Procedure, shortened: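 ATP-based luminescence, 16 h compound exposure at 37 C, p53RE-bla HCT-116 cells at 4,000/well.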

[18] = target: Peroxisome proliferator-activated receptor delta (Homo sapiens) (UniProt Q03181); experiment: qHTS assay for small molecule agonists of peroxisome proliferator-activated receptor delta signaling (AID 588534)
Procedure, shortened: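 Titration series tested in agonist mode on beta-lactamase reporter cells; 18 hrs at 37 C after a 5 hr pre-incubation. Readout: CCF4 fluorescence, 2 hrs RT. Hill equation gives EC50 and maximal response.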

[19] = qHTS assay for small molecule antagonists of peroxisome proliferator-activated receptor delta signaling (AID 588535); conditions: HEK293T PPARd-UAS-bla, beta-lactamase FRET ratio, 18 h; 460 nm channel;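 also: cells co-treated with a PPAR-delta agonist as stimulator during compound exposure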
Procedure, shortened: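 Compounds tested in titration on PPAR-delta-UAS-bla HEK293T cells grown in charcoal/dextran-stripped serum (2%); beta-lactamase activity read via CCF4 emission at 460 and 530 nm.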

[20] = qHTS assay for environmental chemicals that activate the Aryl hydrocarbon Receptor (AhR) signaling pathway (AID 651777; active = well fitted curve in the direction sought with a large enough effect; inconclusive = small, poorly fitted or top-dose-only effect, or another doubt; inactive = no such curve, though single readings can be large; an effect the other way counts as inactive or inconclusive; also: nearly all actives have a fitted effect of over 15% in size); conditions: 1A2-DRE human hepatoma cells, luciferase, 24 h; activation: stronger effect = higher value
Procedure, shortened: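 Reporter gene assay: hepatoma cells with DRE/CYP1A2-luciferase, 24 hr compound incubation at 37 C, 5% CO2, luminescence after One-Glo (30 min, RT).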

Chain of Peroxisome proliferator-activated receptor gamma (Homo sapiens) (P37231 whole entry, looked up): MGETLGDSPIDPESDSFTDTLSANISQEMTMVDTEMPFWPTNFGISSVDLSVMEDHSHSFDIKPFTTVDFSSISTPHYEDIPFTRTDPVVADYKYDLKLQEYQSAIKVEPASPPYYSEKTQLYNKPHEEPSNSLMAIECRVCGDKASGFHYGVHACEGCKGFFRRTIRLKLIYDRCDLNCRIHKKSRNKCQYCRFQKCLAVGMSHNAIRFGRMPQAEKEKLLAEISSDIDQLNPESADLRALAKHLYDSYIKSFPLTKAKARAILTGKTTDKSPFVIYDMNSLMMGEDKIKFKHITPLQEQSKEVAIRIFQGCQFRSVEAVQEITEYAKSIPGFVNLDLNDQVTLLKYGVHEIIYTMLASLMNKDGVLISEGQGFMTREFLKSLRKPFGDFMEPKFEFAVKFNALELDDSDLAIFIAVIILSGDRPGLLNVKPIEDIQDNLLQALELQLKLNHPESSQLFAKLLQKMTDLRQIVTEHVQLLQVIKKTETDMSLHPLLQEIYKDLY
Chain of Peroxisome proliferator-activated receptor alpha (Homo sapiens) (Q07869 whole entry, looked up): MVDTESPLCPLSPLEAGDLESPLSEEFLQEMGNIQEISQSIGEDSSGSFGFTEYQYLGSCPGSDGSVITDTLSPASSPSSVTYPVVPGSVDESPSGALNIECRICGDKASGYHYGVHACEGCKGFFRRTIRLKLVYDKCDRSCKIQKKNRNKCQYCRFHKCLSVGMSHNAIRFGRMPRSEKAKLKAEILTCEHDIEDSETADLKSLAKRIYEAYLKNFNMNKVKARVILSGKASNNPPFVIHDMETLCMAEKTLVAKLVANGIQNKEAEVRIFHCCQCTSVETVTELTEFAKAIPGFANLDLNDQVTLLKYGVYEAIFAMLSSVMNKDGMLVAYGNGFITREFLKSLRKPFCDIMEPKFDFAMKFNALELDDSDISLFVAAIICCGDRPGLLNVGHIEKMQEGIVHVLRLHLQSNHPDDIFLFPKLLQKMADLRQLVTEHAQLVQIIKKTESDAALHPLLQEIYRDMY
Chain of Retinoic acid receptor RXR-alpha (Homo sapiens) (P19793 whole entry, looked up): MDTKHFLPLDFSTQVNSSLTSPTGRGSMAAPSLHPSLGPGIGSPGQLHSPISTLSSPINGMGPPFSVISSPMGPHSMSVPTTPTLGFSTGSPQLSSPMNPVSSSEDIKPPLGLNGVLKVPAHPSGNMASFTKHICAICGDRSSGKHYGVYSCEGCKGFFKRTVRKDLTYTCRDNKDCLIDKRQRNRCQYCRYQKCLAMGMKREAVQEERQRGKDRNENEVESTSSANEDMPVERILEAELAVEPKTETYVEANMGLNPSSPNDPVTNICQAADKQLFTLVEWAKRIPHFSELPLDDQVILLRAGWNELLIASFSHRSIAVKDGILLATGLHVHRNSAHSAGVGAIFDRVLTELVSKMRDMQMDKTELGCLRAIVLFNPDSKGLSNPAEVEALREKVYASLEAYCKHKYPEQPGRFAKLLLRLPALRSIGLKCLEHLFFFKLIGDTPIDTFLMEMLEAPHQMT
Chain of Thyroid hormone receptor beta (Homo sapiens) (P10828 whole entry, looked up): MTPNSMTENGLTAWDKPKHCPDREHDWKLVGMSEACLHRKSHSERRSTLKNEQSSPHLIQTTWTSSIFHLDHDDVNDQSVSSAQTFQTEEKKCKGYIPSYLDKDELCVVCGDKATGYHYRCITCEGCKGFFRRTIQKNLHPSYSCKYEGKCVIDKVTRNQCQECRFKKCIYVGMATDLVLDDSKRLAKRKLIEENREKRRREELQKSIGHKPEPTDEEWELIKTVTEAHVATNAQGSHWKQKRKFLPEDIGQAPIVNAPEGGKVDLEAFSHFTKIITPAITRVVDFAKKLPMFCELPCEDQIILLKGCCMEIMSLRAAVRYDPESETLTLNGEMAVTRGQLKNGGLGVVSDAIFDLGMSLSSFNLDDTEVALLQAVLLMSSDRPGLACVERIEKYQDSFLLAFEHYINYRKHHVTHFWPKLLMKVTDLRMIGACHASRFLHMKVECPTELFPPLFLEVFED
Chain of Peroxisome proliferator-activated receptor delta (Homo sapiens) (Q03181 whole entry, looked up): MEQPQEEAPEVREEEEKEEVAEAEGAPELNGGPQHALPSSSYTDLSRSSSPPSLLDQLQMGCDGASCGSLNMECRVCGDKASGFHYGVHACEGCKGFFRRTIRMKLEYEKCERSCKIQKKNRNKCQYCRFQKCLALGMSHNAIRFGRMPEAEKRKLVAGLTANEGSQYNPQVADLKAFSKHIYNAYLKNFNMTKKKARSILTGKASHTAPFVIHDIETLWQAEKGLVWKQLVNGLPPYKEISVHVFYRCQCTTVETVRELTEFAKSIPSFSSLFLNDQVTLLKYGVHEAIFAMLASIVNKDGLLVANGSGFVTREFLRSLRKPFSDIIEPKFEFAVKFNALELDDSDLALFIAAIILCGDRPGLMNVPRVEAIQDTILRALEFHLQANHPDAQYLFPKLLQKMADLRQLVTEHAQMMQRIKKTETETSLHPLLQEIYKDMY
Chain of Nuclear receptor subfamily 1 group I member 2 (Rattus norvegicus) (Q9R1A7 whole entry, looked up): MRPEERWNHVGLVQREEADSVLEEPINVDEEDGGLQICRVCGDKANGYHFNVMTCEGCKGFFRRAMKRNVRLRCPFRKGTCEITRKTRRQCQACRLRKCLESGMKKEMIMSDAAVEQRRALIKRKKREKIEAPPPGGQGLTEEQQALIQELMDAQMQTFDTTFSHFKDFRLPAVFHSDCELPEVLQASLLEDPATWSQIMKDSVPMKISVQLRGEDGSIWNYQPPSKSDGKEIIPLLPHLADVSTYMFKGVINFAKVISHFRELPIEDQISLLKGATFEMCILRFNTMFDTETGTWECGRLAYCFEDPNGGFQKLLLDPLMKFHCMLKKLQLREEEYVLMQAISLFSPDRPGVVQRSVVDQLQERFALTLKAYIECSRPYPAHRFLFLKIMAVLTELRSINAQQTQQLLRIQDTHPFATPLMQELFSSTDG
Chain of Vitamin D3 receptor (Homo sapiens) (P11473 whole entry, looked up): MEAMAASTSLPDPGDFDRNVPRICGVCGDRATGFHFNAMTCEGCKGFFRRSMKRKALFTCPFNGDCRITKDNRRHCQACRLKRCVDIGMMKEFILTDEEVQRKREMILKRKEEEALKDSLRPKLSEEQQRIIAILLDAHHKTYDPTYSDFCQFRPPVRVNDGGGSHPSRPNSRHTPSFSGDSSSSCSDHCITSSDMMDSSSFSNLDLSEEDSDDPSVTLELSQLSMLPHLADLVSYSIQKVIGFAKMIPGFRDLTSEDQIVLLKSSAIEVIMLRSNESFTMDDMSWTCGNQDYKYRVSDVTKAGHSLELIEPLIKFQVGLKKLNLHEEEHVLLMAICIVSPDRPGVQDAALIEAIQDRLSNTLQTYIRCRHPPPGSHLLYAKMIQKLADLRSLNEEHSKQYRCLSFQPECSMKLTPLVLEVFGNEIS
Chain of Estrogen receptor (Homo sapiens) (P03372 whole entry, looked up): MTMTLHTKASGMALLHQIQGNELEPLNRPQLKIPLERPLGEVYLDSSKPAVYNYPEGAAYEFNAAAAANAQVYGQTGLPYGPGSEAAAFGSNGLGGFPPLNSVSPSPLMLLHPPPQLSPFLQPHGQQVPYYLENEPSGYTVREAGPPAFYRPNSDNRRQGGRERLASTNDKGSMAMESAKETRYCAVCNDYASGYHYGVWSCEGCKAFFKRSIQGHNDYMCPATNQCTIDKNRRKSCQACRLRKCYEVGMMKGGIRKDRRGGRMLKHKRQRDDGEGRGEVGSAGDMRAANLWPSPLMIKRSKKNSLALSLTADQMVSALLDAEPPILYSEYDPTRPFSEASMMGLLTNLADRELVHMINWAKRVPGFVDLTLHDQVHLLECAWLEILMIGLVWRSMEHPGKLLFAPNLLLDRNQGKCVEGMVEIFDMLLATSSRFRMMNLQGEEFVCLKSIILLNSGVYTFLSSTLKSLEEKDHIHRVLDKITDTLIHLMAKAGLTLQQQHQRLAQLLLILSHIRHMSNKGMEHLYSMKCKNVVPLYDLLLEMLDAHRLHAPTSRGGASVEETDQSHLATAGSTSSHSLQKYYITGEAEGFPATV

CCNc1nc(NCC)nc(SC)n1
Potency [1]: inactive
Potency [2]: inactive
Potency [3]: inactive
Potency [4]: inactive
Potency [5]: inactive
Potency [6]: inactive
max response [7]: -14%
max response [8]: -3.26% (inactive)
activity change % (negative = inhibition) [9]: -6.04% (inactive)
activation [10]: -3.86% (inactive)
max response [11]: 0.186% (inactive)
Potency [12]: inactive
max response [13]: 8.18% (inactive)
max response [14]: -5.22% (inactive)
max response [15]: 1.83% (inactive)

CCNP(=S)(OC)O/C(C)=C/C(=O)OC(C)C (centres undefined)
Potency [1]: inactive
Potency [2]: inactive
Potency [3]: inactive
Potency [16]: inactive
Potency [4]: inactive
Potency [5]: inactive
Potency [6]: inactive
max response [7]: -11.8%
activation [10]: -1.45% (inactive)
max response [11]: -0.524% (inactive)
Potency [12]: inactive
max response [14]: -5.26% (inactive)
Potency [17]: inactive

CNC(=O)Oc1cc(C)cc(C(C)C)c1
Potency [1]: inactive
Potency [2]: inactive
outcome [18]: inactive
max response [19]: -13.9%
Potency [3]: inactive
Potency [16]: inactive
Potency [4]: inactive
Potency [5]: inactive
Potency [6]: inactive
max response [7]: -5.53%
activity change % (negative = inhibition) [9]: 4.48% (inactive)
activation [10]: 6.05% (inactive)
activation [20]: 0.548% (inactive)
max response [11]: 4.47% (inactive)
Potency [12]: inactive
max response [13]: 3.5% (inactive)
max response [14]: -6.56% (inactive)
Potency [17]: inactive
max response [15]: -3.71% (inactive)

CCSCc1ccccc1OC(=O)NC
Potency [1]: inactive
outcome [18]: inactive
Potency [3]: inactive
Potency [16]: inactive
Potency [4]: inactive
Potency [5]: inactive
Potency [6]: inactive
max response [7]: -7.11%
max response [8]: -13% (inactive)
activity change % (negative = inhibition) [9]: -8.58% (inactive)
activation [20]: 0.553% (inactive)
max response [11]: -0.372% (inactive)
Potency [12]: inactive
max response [14]: -9.67% (inactive)
Potency [17]: inactive
max response [15]: 0.0425% (inactive)

CNC(=O)Oc1cccc2c1OC(C)(C)C2O (centres undefined)
Potency [1]: inactive
outcome [18]: inactive
Potency [3]: inactive
Potency [4]: inactive
Potency [5]: inactive
max response [7]: -12.4%
max response [8]: -10.3% (inactive)
activity change % (negative = inhibition) [9]: 7.05% (inactive)
activation [10]: -0.021% (inactive)
activation [20]: 0.301% (inactive)
max response [11]: -1.14% (inactive)
Potency [12]: inactive
max response [13]: -15.8% (inactive)
max response [14]: -0.251% (inactive)
Potency [17]: inactive
max response [15]: -0.827% (inactive)

c1cc(OCC2CO2)cc(OCC2CO2)c1 (centres undefined)
Potency [1]: 31.6 µM [inconclusive] (active)
outcome [18]: inactive
max response [19]: 21.9%
Potency [3]: inactive
Potency [16]: inactive
max response [7]: 6.7%
max response [8]: 5.23% (inactive)
activity change % (negative = inhibition) [9]: 15% (inactive)
Potency [10]: 25.1 µM (active)
Potency [12]: inactive

c1cc2c3c(cccc3c1)CC2
Potency [1]: inactive
outcome [18]: inactive
max response [19]: -25.4%
Potency [3]: inactive
Potency [16]: inactive
Potency [5]: inactive
Potency [6]: inactive
max response [7]: -4.84%
max response [8]: -3.28% (inactive)
activity change % (negative = inhibition) [9]: 3.51% (inactive)
activation [10]: 5.25% (inactive)
activation [20]: 0.274% (inactive)
max response [11]: -0.57% (inactive)
Potency [12]: inactive
max response [13]: 18.9% (inactive)
max response [14]: -7.08% (inactive)
Potency [17]: inactive
max response [15]: 0.0529% (inactive)

CCCCN(CC)C(=O)SCCC
Potency [1]: inactive
outcome [18]: inactive
max response [19]: 5.34%
Potency [3]: inactive
Potency [16]: inactive
Potency [4]: inactive
Potency [5]: inactive
Potency [6]: inactive
max response [7]: -6.82%
max response [8]: 3.02% (inactive)
activity change % (negative = inhibition) [9]: 1.78% (inactive)
activation [20]: 0.496% (inactive)
max response [11]: 0.725% (inactive)
Potency [12]: inactive
max response [13]: -4.49% (inactive)
max response [14]: -1.81% (inactive)
Potency [17]: inactive
max response [15]: 4.32% (inactive)

CCc1ccc(C(=O)NN(C(=O)c2cc(C)cc(C)c2)C(C)(C)C)cc1
Potency [1]: inactive
Potency [2]: inactive
outcome [18]: inactive
Potency [3]: inactive
Potency [5]: inactive
Potency [6]: inactive
activity change % (negative = inhibition) [9]: 18% (inactive)
activation [10]: 3.11% (inactive)
activation [20]: 1.38% (inactive)
max response [11]: -0.946% (inactive)
Potency [12]: inactive
max response [13]: -4.5% (inactive)
max response [14]: -11.8% (inactive)
Potency [17]: inactive

CCCCC(CC)CO[N+](=O)[O-] (centres undefined)
Potency [1]: inactive
Potency [2]: inactive
max response [19]: -28%
Potency [3]: inactive
Potency [16]: inactive
Potency [4]: inactive
Potency [5]: inactive
Potency [6]: inactive
max response [7]: -8.14%
max response [8]: 3.31% (inactive)
activity change % (negative = inhibition) [9]: -3.31% (inactive)
activation [10]: -4.18% (inactive)
activation [20]: 2.43% (inactive)
max response [11]: -0.348% (inactive)
Potency [12]: inactive
max response [13]: -12.3% (inactive)
max response [14]: 3.43% (inactive)
Potency [17]: inactive
max response [15]: 1.62% (inactive)

CNC(=O)O/N=C(\SC)C(=O)N(C)C
Potency [1]: inactive
outcome [18]: inactive
max response [19]: 22.2%
Potency [4]: inactive
Potency [5]: inactive
Potency [6]: inactive
max response [7]: -5.53%
activity change % (negative = inhibition) [9]: 0.203% (inactive)
activation [10]: 2.97% (inactive)
activation [20]: -0.668% (inactive)
max response [11]: 0.554% (inactive)
Potency [12]: inactive
max response [13]: -17.7% (inactive)
max response [14]: -24.8% (inactive)
Potency [17]: inactive
max response [15]: -0.972% (inactive)

Clc1ccccc1-c1nnc(-c2ccccc2Cl)nn1
Potency [1]: inactive
Potency [2]: inactive
max response [19]: -44.7%
Potency [3]: inactive
Potency [16]: inactive
Potency [4]: inactive
Potency [5]: inactive
Potency [6]: inactive
max response [7]: -19.7%
max response [8]: -5.51% (inactive)
activation [20]: 9.84% (inactive)
max response [11]: -0.0144% (inactive)
max response [13]: -3% (inactive)
max response [14]: -8.84% (inactive)
Potency [17]: inactive

From PubChem BioAssay (NCATS)
